Here are results for 25 molecules from PubChem BioAssay AID1851 (National Center for Advancing Translational Sciences (NCATS), 2009).

In all, about 16,000 compounds went through this assay and about 5,100 (32%) were called active. Inconclusive results (about 25%) are left out. Calls follow the shape of the dose curve; as a rule, active = well fitted curve in the direction sought with a large enough effect; inconclusive = small, poorly fitted or top-dose-only effect, or effect the other way; inactive = no such curve, though single readings can be large or run the other way. Some of the results follow.

For orientation: AC50 means the concentration giving half of the maximal activity seen.
% is scaled to controls: 0 for no effect and ±100 for the full control effect.

The target in the assay is Cytochrome P450 3A4 (Homo sapiens) (UniProt P08684). The experiment in a line: Cytochrome panel assay with activity outcomes. The conditions noted are these: recombinant CYP, pro-luciferin dealkylation, luminescence, p450-cyp3a4; series mostly up to 57.1 µM; activity, negative = inhibition: at the top concentration.
Sequence of Cytochrome P450 3A4 (Homo sapiens) (P08684 whole entry, looked up): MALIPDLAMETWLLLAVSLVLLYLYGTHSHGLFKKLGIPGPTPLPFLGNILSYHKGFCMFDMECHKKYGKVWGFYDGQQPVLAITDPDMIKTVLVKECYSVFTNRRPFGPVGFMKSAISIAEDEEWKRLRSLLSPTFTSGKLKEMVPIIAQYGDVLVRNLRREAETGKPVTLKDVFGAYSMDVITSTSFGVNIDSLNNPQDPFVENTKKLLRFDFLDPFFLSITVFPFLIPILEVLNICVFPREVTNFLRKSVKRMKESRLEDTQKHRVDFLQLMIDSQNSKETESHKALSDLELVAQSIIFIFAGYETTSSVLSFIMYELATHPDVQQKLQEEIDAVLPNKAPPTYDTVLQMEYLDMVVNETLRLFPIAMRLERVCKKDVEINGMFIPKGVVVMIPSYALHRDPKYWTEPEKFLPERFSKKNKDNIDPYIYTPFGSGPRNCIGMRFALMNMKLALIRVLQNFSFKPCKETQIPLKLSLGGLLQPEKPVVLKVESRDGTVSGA
Consider `Cc1cc2c(c(=O)o1)[C@H](O)[C@H]1O[C@@H]1C2=O`, for which the activity, negative = inhibition was -24.9% [at 11.4 µM] (inactive).
With `OC[C@@H]1O[C@H](O)[C@@H](Cl)[C@H](O)[C@@H]1O`, the “activity, negative = inhibition” value was 0.669% (inactive).
As to `O=C(NCc1ccccc1Cl)C1CCN(S(=O)(=O)N2CCC3(CC2)OCCO3)CC1`, the AC50 was 14.1 µM (active).
Regarding `COc1ccc(-c2nnc(SCc3cccc(C)c3)n2N)cc1`, the AC50 is 10 µM (active).
In the case of `COc1ccc(N(CC(=O)O)N=O)cc1`, the activity, negative = inhibition is -6.51% [at 11.4 µM] (inactive).
On to `O=C(COC(=O)c1cccnc1Cl)c1ccccc1`, for which the “activity, negative = inhibition” value was -13.3% (inactive).
`Cc1cc(Oc2ccccc2)nc(NCc2ccccc2)n1`: the activity, negative = inhibition was 7.15% [at 11.4 µM] (inactive).
Turning to `COc1ccccc1OCC(=O)NNC(=O)c1cnccn1`, the activity, negative = inhibition is 16% [at 2.29 µM] (inactive).
Take `CC(/C=C1\N=C(SCc2ccccc2Cl)SC1=O)=C\c1ccccc1`: the AC50 is 14.1 µM (active).
Consider `Nc1nc(Br)c2c(F)cccc2c1-c1ccc(Cl)cc1`, for which the AC50 was 20 µM (active).
Still for that read-out and setting: the same measure for `O=C(CN1C(=O)c2cccc3cccc(c23)C1=O)N1CCCCCC1`: 10 µM (active).
Take `O=c1oc(-c2ccco2)nc2c1cnn2-c1ccccc1`: the “activity, negative = inhibition” value was -8.28% (inactive).
With `COCCn1c(=O)c(CCc2ccccc2)nc2cnc(Oc3cccc(Cl)c3)nc21`, the AC50 is 0.794 µM (active).
On to `CCCc1cc2c(cc1NC(=O)c1ccc(Br)cc1)OCO2`, for which the AC50 is 1.12 µM (active).
Consider `CCCCCCCCCCCCCCCCCCc1ccc(C(=O)/C=C\C(=O)O)cc1`, for which the “activity, negative = inhibition” value was -8.11% (inactive).
For `Cc1cccc(NCCNc2cccc(C)c2)c1`, the AC50 is 25.1 µM (active).
As to `CSc1cccc(NC(=O)c2ccc(Cl)nc2)c1`, the “activity, negative = inhibition” value was -25.5% (inactive).
Regarding `O=S(=O)(NCc1cccnc1)c1ccc(Cl)nc1`, the activity, negative = inhibition was 5.89% [at 2.29 µM] (inactive).
In the case of `COc1cc(C)c(Br)cc1S(=O)(=O)NCc1ccccc1`, the “activity, negative = inhibition” value was -0.507% (inactive).
As for `CC(C)n1nnnc1SCC(=O)NCCc1ccccc1`, the AC50 was 14.1 µM (active).
In the case of `CCC(C)(C(=O)NC1CCCC1)N(C(=O)c1ccccn1)c1ccccc1` (stereo not given), the AC50 is 5.01 µM (active).
For `COc1ccc(C2c3c(ncn(CCN4CCOCC4)c3=N)Oc3ccc4ccccc4c32)cc1OC` (stereo not given), the AC50 is 3.16 µM (active).
For `Cc1csc(NC(=O)CCNS(=O)(=O)c2ccc3c(c2)c(=O)n(C)c(=O)n3C)n1`, the AC50 is 7.94 µM (active).
As to `COC(=O)c1cc2n(n1)CCN(Cc1ccccc1F)C2=O`, the activity, negative = inhibition is 17.9% [at 2.29 µM] (inactive).
Turning to `Cc1ccc(-n2ncc3c(=O)n(CC(=O)NCC4CCCO4)cnc32)cc1` (stereo not given), the AC50 entry is “inactive”.
